Reference: publication PMC11006913

Legend:
Experiment in all cases: PBM; 200 nM protein, PBS
Conditions in all cases: dsDNA, one strand shown
[1] = target: ALX3 (Homo sapiens, UniProt O95076 139-225, N203Q)
[2] = target: ALX3 (Homo sapiens, UniProt O95076 139-225)
[3] = target: ALX3 (Homo sapiens, UniProt O95076 139-225, N203S)
ALX3 (Homo sapiens, UniProt O95076 139-225, N203S), sequence (O95076 139-225 N203S): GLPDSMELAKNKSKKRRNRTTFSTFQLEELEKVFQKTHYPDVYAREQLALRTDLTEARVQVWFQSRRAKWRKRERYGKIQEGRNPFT

ALX3 (Homo sapiens, UniProt O95076 139-225), sequence (O95076 139-225): as the sequence (O95076 139-225 N203S) above, with S65N counted along it
ALX3 (Homo sapiens, UniProt O95076 139-225, N203Q), sequence (O95076 139-225 N203Q): as the sequence (O95076 139-225 N203S) above, with S65Q counted along it

## GGCGGACC
[1]
  binding signal: 7.72 upbm affinity estimate (log intensity, higher = more binding, comparable within an allelic series)
[2]
  binding signal: 7.74 upbm affinity estimate (log intensity, higher = more binding, comparable within an allelic series)
[3]
  binding signal: 7.67 upbm affinity estimate (log intensity, higher = more binding, comparable within an allelic series)
